# Targets with a hit are over-represented here; the source holds about 8,800 in all. About 0.5% of all pairs of compound and target were hits. Values without a mark were called inactive.
# What was measured:
# Test in all cases: log2 fold change, soluble protein after heating vs DMSO (PISA); higher = thermal stabilisation; K562 lysate, 10 uM; active = over 0.2 and 3.5 SD of the protein, either way, in both replicates (recomputed)
# [1] = compound: C=CC(=O)N1CCC[C@@H](n2nc(-c3ccc(Oc4ccccc4)cc3)c3c(N)ncnc32)C1 [ibrutinib]
# Method in brief: (§1)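 Log-two fold change in thermal stability relative to solvent controls is reported from duplicates. For each sample, crude K562 extract from dounce-homogenised pellets in PBS pH 7.4 with 1 mM MgCl2, at 1 mg/mL protein, was treated with 10 μM compound for 30 min. Aliquots heated for 3 min across 48°C-58°C were pooled, brought to 0.5% NP-40 at 4°C and cleared at 21,000xg for 90 min. The supernatant was quantified by TMTpro 16plex LC-MS/MS with channel sums equalised.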
# [2] = compound: CC(=O)c1cnc2ccc(-c3cc(Cl)c(O)c(Cl)c3)nc2c1N[C@H]1CC[C@H](CN(C)C)CC1
# Method in brief: as §1
# [3] = compound: CC(C)(C)Cn1c(N)nc2ccc(-c3[nH]c(C(C)(C)C)nc3-c3ccc(F)cc3)nc21 [ralimetinib]
# Method in brief: as §1
# [4] = compound: CC(C)(O)CC(=O)NCCn1ccc2ncnc(Nc3ccc(Oc4cccc(C(F)(F)F)c4)c(Cl)c3)c21
# Method in brief: as §1
# [5] = compound: CC(C)C1=C2N=C(C=C(N2N=C1)NCC3=CC=CC=C3)NCCCCCCN
# Method in brief: as §1
# [6] = compound: CC1=C(C(CC(=O)N1)C2=CC=C(C=C2)C(F)(F)F)C(=O)NC3=C(C=C4C(=C3)C=NN4)F
# Method in brief: as §1
# [7] = compound: CC1=C(C2=C(C=C1)C(=O)C3=CC=CC=C3N2CCCN)C
# Method in brief: as §1
# [8] = compound: CC1=C(C=C(C=C1)NC(=O)C2=CC(=CC=C2)C(C)(C)C#N)NC3=CC4=C(C=C3)N=CN(C4=O)C
# Method in brief: as §1
# [9] = compound: CC1=C(C=C(C=C1)NC(=O)C2=CC(=CC=C2)N(C)C)NC(=O)C3=CC=C(C=C3)O
# Method in brief: as §1
# [10] = compound: CC1=CC=C(C=C1)SC2=C3C=C(SC3=CN=C2)C(=O)N
# Method in brief: as §1
# UniProt Q8WUM4, sequence (Q8WUM4 whole entry, looked up): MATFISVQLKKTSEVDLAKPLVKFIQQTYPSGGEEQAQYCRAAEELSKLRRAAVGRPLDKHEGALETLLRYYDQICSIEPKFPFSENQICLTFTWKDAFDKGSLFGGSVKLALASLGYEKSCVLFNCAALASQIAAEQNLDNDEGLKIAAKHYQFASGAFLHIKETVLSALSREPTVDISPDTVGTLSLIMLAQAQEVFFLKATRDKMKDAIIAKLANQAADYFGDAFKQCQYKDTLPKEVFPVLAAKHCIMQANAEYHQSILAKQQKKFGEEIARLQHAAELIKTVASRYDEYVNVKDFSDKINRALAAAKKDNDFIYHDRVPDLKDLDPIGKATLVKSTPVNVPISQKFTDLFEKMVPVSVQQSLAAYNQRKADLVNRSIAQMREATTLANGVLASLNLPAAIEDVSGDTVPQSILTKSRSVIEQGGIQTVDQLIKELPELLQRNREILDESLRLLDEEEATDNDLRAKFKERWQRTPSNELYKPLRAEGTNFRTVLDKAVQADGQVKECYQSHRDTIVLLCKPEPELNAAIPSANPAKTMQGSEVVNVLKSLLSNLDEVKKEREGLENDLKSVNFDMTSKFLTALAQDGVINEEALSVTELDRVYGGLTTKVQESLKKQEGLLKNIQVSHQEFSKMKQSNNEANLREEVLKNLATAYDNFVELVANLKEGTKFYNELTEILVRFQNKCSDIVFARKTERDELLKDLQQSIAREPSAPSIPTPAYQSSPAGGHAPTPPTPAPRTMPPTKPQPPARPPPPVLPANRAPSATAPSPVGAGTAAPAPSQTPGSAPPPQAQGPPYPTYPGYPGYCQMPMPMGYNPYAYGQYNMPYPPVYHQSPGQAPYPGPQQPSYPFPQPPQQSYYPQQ
# UniProt P13667, sequence (P13667 whole entry, looked up): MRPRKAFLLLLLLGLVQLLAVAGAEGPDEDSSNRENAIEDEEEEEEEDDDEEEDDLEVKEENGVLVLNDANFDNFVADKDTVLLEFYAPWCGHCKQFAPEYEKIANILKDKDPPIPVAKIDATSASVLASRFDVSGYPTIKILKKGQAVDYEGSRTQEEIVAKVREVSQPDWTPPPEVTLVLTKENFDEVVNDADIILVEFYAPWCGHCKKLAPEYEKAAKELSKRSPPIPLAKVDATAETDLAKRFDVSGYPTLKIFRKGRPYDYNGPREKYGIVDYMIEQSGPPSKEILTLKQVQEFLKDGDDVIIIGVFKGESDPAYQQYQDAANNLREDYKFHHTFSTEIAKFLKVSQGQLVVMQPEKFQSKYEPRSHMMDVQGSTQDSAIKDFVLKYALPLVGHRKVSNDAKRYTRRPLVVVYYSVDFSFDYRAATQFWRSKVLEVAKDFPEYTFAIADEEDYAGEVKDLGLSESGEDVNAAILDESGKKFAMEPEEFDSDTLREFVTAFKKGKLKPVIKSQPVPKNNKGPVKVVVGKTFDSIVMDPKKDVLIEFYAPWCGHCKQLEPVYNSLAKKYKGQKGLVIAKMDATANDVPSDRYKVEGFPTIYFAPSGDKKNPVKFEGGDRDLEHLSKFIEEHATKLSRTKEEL
# UniProt Q29RF7, sequence (Q29RF7 whole entry, looked up): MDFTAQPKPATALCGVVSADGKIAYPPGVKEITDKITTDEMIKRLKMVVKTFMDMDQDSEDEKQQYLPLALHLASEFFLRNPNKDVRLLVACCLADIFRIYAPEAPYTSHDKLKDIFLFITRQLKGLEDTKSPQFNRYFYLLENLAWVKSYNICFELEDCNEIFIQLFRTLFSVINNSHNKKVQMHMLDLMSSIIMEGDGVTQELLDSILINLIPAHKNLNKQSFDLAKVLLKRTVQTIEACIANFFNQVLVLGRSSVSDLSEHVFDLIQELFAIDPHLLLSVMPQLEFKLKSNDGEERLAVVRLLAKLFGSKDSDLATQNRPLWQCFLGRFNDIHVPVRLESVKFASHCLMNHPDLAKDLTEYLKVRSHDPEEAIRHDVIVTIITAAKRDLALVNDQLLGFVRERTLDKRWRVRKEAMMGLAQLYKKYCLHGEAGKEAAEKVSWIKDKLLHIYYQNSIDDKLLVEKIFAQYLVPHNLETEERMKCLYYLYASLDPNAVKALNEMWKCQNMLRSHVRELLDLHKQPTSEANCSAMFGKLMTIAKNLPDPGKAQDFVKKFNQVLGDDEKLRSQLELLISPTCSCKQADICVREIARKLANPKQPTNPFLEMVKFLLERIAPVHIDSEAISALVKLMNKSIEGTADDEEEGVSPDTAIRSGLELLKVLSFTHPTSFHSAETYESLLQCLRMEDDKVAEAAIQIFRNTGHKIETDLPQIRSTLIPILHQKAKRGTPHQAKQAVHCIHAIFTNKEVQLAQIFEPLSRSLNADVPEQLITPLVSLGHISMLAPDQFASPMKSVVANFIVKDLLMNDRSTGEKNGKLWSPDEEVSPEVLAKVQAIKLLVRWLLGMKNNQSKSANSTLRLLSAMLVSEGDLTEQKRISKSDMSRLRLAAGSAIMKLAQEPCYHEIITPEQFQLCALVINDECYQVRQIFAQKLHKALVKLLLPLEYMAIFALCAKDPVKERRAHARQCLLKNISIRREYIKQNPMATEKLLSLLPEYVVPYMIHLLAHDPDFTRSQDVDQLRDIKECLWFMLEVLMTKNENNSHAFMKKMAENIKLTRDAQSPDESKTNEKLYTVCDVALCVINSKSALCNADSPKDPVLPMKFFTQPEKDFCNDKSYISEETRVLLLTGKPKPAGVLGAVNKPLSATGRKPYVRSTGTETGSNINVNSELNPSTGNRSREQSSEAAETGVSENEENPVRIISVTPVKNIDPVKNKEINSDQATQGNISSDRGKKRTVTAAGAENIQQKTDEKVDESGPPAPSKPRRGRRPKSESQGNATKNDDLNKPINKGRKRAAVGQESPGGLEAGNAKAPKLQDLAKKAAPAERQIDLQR
# UniProt Q9Y6I8, sequence (Q9Y6I8 whole entry, looked up): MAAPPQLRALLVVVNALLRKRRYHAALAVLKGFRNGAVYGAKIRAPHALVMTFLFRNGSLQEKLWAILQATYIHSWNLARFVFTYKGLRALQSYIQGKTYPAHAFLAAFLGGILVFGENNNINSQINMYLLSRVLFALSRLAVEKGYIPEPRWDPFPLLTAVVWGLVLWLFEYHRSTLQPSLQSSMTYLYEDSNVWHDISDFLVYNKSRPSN
# UniProt Q9NXJ5, sequence (Q9NXJ5 whole entry, looked up): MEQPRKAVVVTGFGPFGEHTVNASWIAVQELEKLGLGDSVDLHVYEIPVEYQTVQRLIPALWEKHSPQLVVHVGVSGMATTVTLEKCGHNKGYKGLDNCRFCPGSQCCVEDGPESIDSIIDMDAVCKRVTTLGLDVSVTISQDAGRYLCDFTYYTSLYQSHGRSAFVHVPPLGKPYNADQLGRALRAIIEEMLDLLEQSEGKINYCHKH
# UniProt Q8TCG2, sequence (Q8TCG2 whole entry, looked up): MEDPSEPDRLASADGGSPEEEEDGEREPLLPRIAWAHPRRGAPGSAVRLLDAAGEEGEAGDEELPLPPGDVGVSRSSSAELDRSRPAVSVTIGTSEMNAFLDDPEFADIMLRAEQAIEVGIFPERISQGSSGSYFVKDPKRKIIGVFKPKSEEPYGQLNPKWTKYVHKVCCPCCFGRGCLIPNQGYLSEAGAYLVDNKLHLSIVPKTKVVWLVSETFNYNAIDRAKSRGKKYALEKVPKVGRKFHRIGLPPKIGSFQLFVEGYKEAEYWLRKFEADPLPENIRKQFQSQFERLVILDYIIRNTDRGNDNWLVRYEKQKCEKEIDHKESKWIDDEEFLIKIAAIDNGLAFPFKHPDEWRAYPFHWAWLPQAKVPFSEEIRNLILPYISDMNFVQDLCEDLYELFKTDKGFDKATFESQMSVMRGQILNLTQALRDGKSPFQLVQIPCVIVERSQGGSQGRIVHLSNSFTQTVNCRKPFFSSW
# UniProt Q96S99, sequence (Q96S99 whole entry, looked up): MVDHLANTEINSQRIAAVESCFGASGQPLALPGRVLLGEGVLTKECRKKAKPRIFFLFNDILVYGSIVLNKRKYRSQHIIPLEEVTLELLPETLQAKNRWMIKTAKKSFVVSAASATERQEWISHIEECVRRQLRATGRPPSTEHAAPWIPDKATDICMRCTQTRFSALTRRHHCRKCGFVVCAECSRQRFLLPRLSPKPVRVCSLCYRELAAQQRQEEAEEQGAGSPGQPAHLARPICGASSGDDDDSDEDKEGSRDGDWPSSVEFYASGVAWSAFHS
# UniProt Q9NVM4, sequence (Q9NVM4 whole entry, looked up): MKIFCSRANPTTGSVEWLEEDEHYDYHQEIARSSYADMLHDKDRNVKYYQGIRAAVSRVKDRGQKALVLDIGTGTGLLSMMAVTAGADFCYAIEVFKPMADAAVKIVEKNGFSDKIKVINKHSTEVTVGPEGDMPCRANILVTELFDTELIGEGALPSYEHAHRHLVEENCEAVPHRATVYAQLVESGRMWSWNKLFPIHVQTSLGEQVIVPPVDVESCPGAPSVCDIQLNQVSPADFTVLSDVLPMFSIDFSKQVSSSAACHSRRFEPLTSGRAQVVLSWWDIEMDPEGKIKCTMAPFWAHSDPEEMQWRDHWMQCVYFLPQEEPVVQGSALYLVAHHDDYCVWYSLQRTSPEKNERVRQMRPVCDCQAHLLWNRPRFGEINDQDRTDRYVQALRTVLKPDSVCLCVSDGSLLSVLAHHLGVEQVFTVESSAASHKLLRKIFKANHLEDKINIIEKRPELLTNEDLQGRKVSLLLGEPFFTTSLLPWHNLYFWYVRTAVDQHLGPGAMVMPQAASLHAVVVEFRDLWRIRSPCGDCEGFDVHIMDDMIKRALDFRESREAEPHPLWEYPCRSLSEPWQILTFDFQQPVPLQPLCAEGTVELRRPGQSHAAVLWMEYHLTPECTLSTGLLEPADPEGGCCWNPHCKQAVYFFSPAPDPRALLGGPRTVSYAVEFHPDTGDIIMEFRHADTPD
# UniProt Q8TCD6, sequence (Q8TCD6 whole entry, looked up): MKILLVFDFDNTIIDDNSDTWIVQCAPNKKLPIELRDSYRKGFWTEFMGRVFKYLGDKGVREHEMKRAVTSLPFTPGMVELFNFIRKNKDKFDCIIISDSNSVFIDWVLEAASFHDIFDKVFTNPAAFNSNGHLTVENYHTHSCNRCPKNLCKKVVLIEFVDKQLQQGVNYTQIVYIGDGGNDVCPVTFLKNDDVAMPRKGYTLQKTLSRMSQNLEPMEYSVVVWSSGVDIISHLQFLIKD
Target,log2 fold change [1],log2 fold change [2],log2 fold change [3],log2 fold change [4],log2 fold change [5],log2 fold change [6],log2 fold change [7],log2 fold change [8],log2 fold change [9],log2 fold change [10]
PPCDC (UniProt Q96CD2),0.016,0.023,0.067,-0.157,0.064,-0.023,-0.033,0.019,-0.041,0.003
PLEKHF1 (UniProt Q96S99),-0.004,0.015,0.053,-0.042,0.002,-0.069,-0.025,-0.002,-0.017,0.015
PRIM2 (UniProt P49643),0.067,-0.05,0.041,-0.025,-0.001,0.015,-0.043,0.028,0.054,0.009
PDIA4 (UniProt P13667),0.006,-0.008,-0.016,0.011,0.001,-0.01,0.021,-0.038,0.011,0.007
PDS5A (UniProt Q29RF7),0,0.013,0.008,-0.017,-0.029,0.023,-0.038,0.017,0.031,0.039
PRKAR2B (UniProt P31323),-0.017,0.008,0.007,-0.01,0.022,0.015,-0.004,0.027,0.031,0.03
PCBP3 (UniProt P57721),-0.026,-0.007,-0.005,-0.021,0,-0.04,-0.006,0.053,-0.02,-0.028
PCBP2 (UniProt H3BRU6),0.046,0.016,0.031,-0.018,-0.036,-0.055,0.001,0.141,0.039,-0.031
PUS1 (UniProt Q9Y606),0.006,0.004,0.013,-0.006,0.005,-0.009,-0.032,0.028,0.031,-0.021
PDCD6IP isoform 2 (UniProt Q8WUM4),-0.035,0.009,0.003,0.025,0.013,-0.006,0.046,-0.013,0.029,0.016
PIK3CD (UniProt O00329),-0.14,0.222,-0.017,-0.123,-0.12,0.021,-0.032,0.04,0.098,-0.056
PRKCB isoform 2 (UniProt P05771),-0.017,0.548 (active),0.02,0,0.013,0.002,-0.055,0.042,-0.009,-0.113
PLEKHA5 isoform 6 (UniProt Q9HAU0),0.075,0.003,-0.004,-0.001,0.069,-0.013,-0.033,0.028,0.022,-0.036
PRPF6 (UniProt O94906),0,0,0.038,0.022,0.005,-0.008,0.001,-0.022,0.053,0.007
PGPEP1 (UniProt Q9NXJ5),-0.051,0.02,-0.013,0.013,0.043,-0.078,0.015,0.123,-0.034,-0.053
PPIL3 (UniProt Q9H2H8),0.044,0.029,-0.023,-0.028,0.022,0.001,0.003,0.011,0.009,0.005
PEX2 (UniProt P28328),0.017,-0.114,0.021,-0.098,0.023,0.14,-0.07,-0.002,0.065,0.035

Target,log2 fold change [1],log2 fold change [2],log2 fold change [3],log2 fold change [4],log2 fold change [5],log2 fold change [6],log2 fold change [7],log2 fold change [8],log2 fold change [9],log2 fold change [10]
PPIE (UniProt Q9UNP9),-0.047,-0.015,-0.041,-0.05,-0.025,-0.043,0.021,0.024,0.034,-0.035
PFKFB2 (UniProt O60825),-0.007,-0.014,0.035,-0.017,-0.016,0.006,-0.001,-0.013,-0.011,-0.001
PXMP4 (UniProt Q9Y6I8),-0.022,0,0.012,-0.076,-0.18,-0.008,0.066,0.234,-0.007,0.023
PTPN23 (UniProt Q9H3S7),0.024,0.007,0.029,0.007,-0.019,-0.014,0.01,-0.015,0.009,0.012
PTK2B (UniProt Q14289),0.014,0.073,-0.04,-0.072,-0.005,-0.039,-0.001,-0.049,0.013,-0.022
PRPH isoform 2 (UniProt P41219),-0.099,0.054,0.009,0.067,0.074,0.002,0.007,-0.064,0.023,-0.011
PDF (UniProt Q9HBH1),0.054,0.016,-0.014,0.066,0.001,0.01,0.07,0.048,-0.018,0.059
POLR2M (UniProt P0CAP2),-0.011,0.014,-0.018,-0.042,-0.001,-0.014,-0.046,-0.055,-0.008,0.007
PI4K2B (UniProt Q8TCG2),-0.028,0.04,0.103,0.069,-0.063,-0.075,-0.005,-0.082,0.001,0.005
PRMT7 (UniProt Q9NVM4),0.043,-0.016,0.042,-0.01,0.017,0,-0.008,0.013,0.031,0.008
PICALM (UniProt H0YEH1),-0.077,0.009,-0.035,-0.039,0.05,0.003,0.014,-0.024,0.012,-0.091
PHOSPHO2 (UniProt Q8TCD6),-0.01,0.039,0.003,0.035,0.012,-0.017,0.018,0.006,0.048,0.056
PFDN2 (UniProt Q9UHV9),0.103,0.006,0.08,0.08,0.005,0.016,0.034,-0.017,-0.033,-0.022
PUF60 (UniProt Q9UHX1),0.011,-0.004,-0.034,0.013,0.018,-0.02,0.009,-0.003,-0.001,0.004
PWP2 (UniProt Q15269),0.003,-0.021,0.048,0.027,0.009,0.037,-0.014,-0.035,0.018,0.015
PUF60 isoform 2 (UniProt Q9UHX1),0.153,-0.049,0.045,0.004,-0.174,-0.021,–,0.032,-0.036,0.013

# — the supplement of paper PMC10849652
